Assay results: PubChem BioAssay AID1159580 (chemical genetic matrix, 2015)
About 2,000 (36%) of roughly 5,500 compounds were called active. Roughly 18% stayed inconclusive and do not appear here. No stated cut-off is given here; in the data, active means normalized growth mostly below about 0.91 (no sharp cut-off); inconclusive means no clear call, values can overlap the other calls; inactive means mostly above about 0.92. The list shows a part of the results.

Test: chemical genetic growth profiling, strain panel (AID 1159580);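 further: tested at 20 µM; growth read once vehicle control cultures reached saturation at 30 °C; 1 = growth at the plate median or of vehicle wells; lower values mean less growth of the strain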
Settings: growth OD

Measured: normalized growth

COC1C(O)C(O)C(O)[C@@H](O)C1O (some centres undefined)
inactive: S. cerevisiae deletion strains, locus YJR066W, strain TOR1, hits give low values 0.926 | S. cerevisiae deletion strains, locus YJR075W, strain HOC1, hits give low values 1.01 | S. cerevisiae deletion strains, locus YKL009W, strain mrt4, hits give low values 1.1 | S. cerevisiae deletion strains, locus YKL068W, hits give low values 1.01 | S. cerevisiae deletion strains, locus YKL085W, strain MDH1 (second series), hits give low values 1.02 | S. cerevisiae deletion strains, locus YKL085W, strain MDH1, hits give low values 1.02 | S. cerevisiae deletion strains, locus YKL160W, strain elf1, hits give low values 0.968 | S. cerevisiae deletion strains, locus YKL190W, strain CNB1, hits give low values 1.01 | S. cerevisiae deletion strains, locus YKR001C, strain vps1, hits give low values 1.05 | S. cerevisiae deletion strains, locus YKR026C, strain gcn3, hits give low values 0.978 | S. cerevisiae deletion strains, locus YKR091W, strain srl3, hits give low values 0.972 | S. cerevisiae deletion strains, locus YLL001W, strain dnm1, hits give low values 0.944 | S. cerevisiae deletion strains, locus YLL026W, hits give low values 0.992 | S. cerevisiae deletion strains, locus YLL041C, strain sdh2, hits give low values 0.978 | S. cerevisiae deletion strains, locus YLR027C, strain aat2, hits give low values 0.969 | S. cerevisiae deletion strains, locus YLR039C, strain RIC1, hits give low values 1.07 | S. cerevisiae deletion strains, locus YLR058C, strain SHM2, hits give low values 1.01 | S. cerevisiae deletion strains, locus YLR102C, strain apc9, hits give low values 1.02 | S. cerevisiae deletion strains, locus YLR113W, strain HOG1, hits give low values 0.97 | S. cerevisiae deletion strains, locus YLR221C, strain rsa3, hits give low values 0.965 | S. cerevisiae deletion strains, locus YLR258W, strain gsy2, hits give low values 0.979 | S. cerevisiae deletion strains, locus YLR262C, strain YPT6 (second series), hits give low values 0.971 | S. cerevisiae deletion strains, locus YLR262C, strain YPT6, hits give low values 1.03 | S. cerevisiae deletion strains, locus YLR268W, strain sec22, hits give low values 1.05 | S. cerevisiae deletion strains, locus YLR320W, strain mms22, hits give low values 0.963 | S. cerevisiae deletion strains, locus YLR330W, strain CHS5, hits give low values 1.01 | S. cerevisiae deletion strains, locus YLR342W, strain FKS1 (second series), hits give low values 1.08 | S. cerevisiae deletion strains, locus YLR342W, strain FKS1, hits give low values 0.973 | S. cerevisiae deletion strains, locus YLR357W, strain rsc2, hits give low values 0.959 | S. cerevisiae deletion strains, locus YLR370C, strain arc18, hits give low values 0.971 | S. cerevisiae deletion strains, locus YLR371W, strain rom2, hits give low values 1.02 | S. cerevisiae deletion strains, locus YLR384C, strain iki3, hits give low values 0.96 | S. cerevisiae deletion strains, locus YLR418C, strain cdc73, hits give low values 1.06 | S. cerevisiae deletion strains, locus YML016C, strain PPZ1, hits give low values 1.01 | S. cerevisiae deletion strains, locus YML032C, strain rad52, hits give low values 1.04 | S. cerevisiae deletion strains, locus YML120C, strain ndi1, hits give low values 0.97 | S. cerevisiae deletion strains, locus YML124C, strain tub3, hits give low values 1.02 | S. cerevisiae deletion strains, locus YMR058W, strain fet3, hits give low values 0.973 | S. cerevisiae deletion strains, locus YMR078C, strain ctf18, hits give low values 1.01 | S. cerevisiae deletion strains, locus YMR125W, strain sto1, hits give low values 0.958 | S. cerevisiae deletion strains, locus YMR129W, hits give low values 0.976 | S. cerevisiae deletion strains, locus YMR205C, strain PFK2, hits give low values 0.966 | S. cerevisiae deletion strains, locus YMR223W, strain ubp8, hits give low values 1 | S. cerevisiae deletion strains, locus YMR231W, strain pep5, hits give low values 0.971 | S. cerevisiae deletion strains, locus YMR263W, strain SAP30, hits give low values 0.997 | S. cerevisiae deletion strains, locus YMR307W, strain GAS1, hits give low values 1.05 | S. cerevisiae deletion strains, locus YNL067W, strain RPL9B, hits give low values 0.998 | S. cerevisiae deletion strains, locus YNL071W, strain lat1, hits give low values 0.973 | S. cerevisiae deletion strains, locus YNL128W, strain TEP1, hits give low values 1.03 | S. cerevisiae deletion strains, locus YNL183C, strain NPR1, hits give low values 0.962 | S. cerevisiae deletion strains, locus YNL209W, strain ssb2, hits give low values 0.987 | S. cerevisiae deletion strains, locus YNL233W, strain BNI4, hits give low values 1.01 | S. cerevisiae deletion strains, locus YNL248C, strain rpa49, hits give low values 0.976 | S. cerevisiae deletion strains, locus YNL250W, strain rad50, hits give low values 1.02 | S. cerevisiae deletion strains, locus YNL271C, strain bni1, hits give low values 1.01 | S. cerevisiae deletion strains, locus YNL298W, strain CLA4, hits give low values 1.03 | S. cerevisiae deletion strains, locus YNL307C, strain MCK1, hits give low values 1.02 | S. cerevisiae deletion strains, locus YNL322C, strain KRE1 (second series), hits give low values 0.97 | S. cerevisiae deletion strains, locus YNR049C, strain mso1, hits give low values 0.979 | S. cerevisiae deletion strains, locus YNR052C, strain pop2, hits give low values 1.01 | S. cerevisiae deletion strains, locus YOL012C, strain htz1 1.17 | S. cerevisiae deletion strains, locus YOL147C, strain pex11, hits give low values 1.01 | S. cerevisiae deletion strains, locus YOR001W, strain rrp6, hits give low values 0.995 | S. cerevisiae deletion strains, locus YOR061W, strain CKA2, hits give low values 1.02 | S. cerevisiae deletion strains, locus YOR069W, strain VPS5, hits give low values 1.01 | S. cerevisiae deletion strains, locus YOR070C, strain gyp1, hits give low values 1 | S. cerevisiae deletion strains, locus YOR080W, strain dia2, hits give low values 0.979 | S. cerevisiae deletion strains, locus YOR083W, strain WHI5, hits give low values 0.964 | S. cerevisiae deletion strains, locus YOR106W, strain vam3, hits give low values 0.96 | S. cerevisiae deletion strains, locus YOR136W, strain idh2, hits give low values 1.03 | S. cerevisiae deletion strains, locus YOR144C, strain elg1, hits give low values 1.01 | S. cerevisiae deletion strains, locus YOR184W, strain ser1, hits give low values 1.03 | S. cerevisiae deletion strains, locus YOR231W, strain MKK1, hits give low values 0.977 | S. cerevisiae deletion strains, locus YOR265W, strain rbl2, hits give low values 0.989 | S. cerevisiae deletion strains, locus YOR270C, strain vph1, hits give low values 0.985 | S. cerevisiae deletion strains, locus YOR290C, strain snf2, hits give low values 0.913 | S. cerevisiae deletion strains, locus YOR316C, strain cot1, hits give low values 1.02 | S. cerevisiae deletion strains, locus YPL051W, strain arl3, hits give low values 0.97 | S. cerevisiae deletion strains, locus YPL055C, strain LGE1, hits give low values 1.02 | S. cerevisiae deletion strains, locus YPL078C, strain atp4, hits give low values 0.965 | S. cerevisiae deletion strains, locus YPL106C, strain sse1, hits give low values 0.949 | S. cerevisiae deletion strains, locus YPL240C, strain hsp82, hits give low values 0.986 | S. cerevisiae deletion strains, locus YPL256C, strain CLN2, hits give low values 0.93 | S. cerevisiae deletion strains, locus YPR119W, strain clb2, hits give low values 1.02 | S. cerevisiae deletion strains, locus YPR141C, strain kar3, hits give low values 1.03 | S. cerevisiae deletion strains, locus YPR163C, strain tif3, hits give low values 1.02 | S. cerevisiae deletion strains, locus YPR167C, strain met16, hits give low values 1.05 | S. cerevisiae deletion strains, strain wtn01, hits give low values 1.06 | S. cerevisiae strains, strain wild type, hits give low values 1.01
